Source: PubChem BioAssay AID504848 (National Center for Advancing Translational Sciences (NCATS), 2011)
Screen size: about 2,300 compounds; about 1,400 (61%) were called active. About 29% were inconclusive and are not listed. So high a share suggests a set chosen from earlier hits. Some of the results follow. Values without a mark were called inactive. The call rests on the fitted dose curve; in most records, active means well fitted inhibition curve with a large enough effect; inconclusive means small, poorly fitted or top-dose-only effect, or effect the other way; inactive means no such curve, though single readings can be large or run the other way.

Assay: Confirmation screen for delayed death inhibitors of the malarial parasite plastid, 96 hour incubation; further: nearly all actives have a fitted effect of over 60% in size
Conditions: P. falciparum luciferase growth in erythrocytes; series mostly up to 28.7 µM; activity change, negative = inhibition: at the top concentration
Summary of the method: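 Erythrocytes infected with luciferase-expressing P. falciparum (2% hematocrit, 0.1% parasitemia final) in RPMI 1640 with 0.5% Albumax, exposed to compounds 96 h at 37 C, 5% CO2. Growth inhibition read as decreased luciferase luminescence.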
On the % scale 0 is the no-effect control and ±100 the full control effect; potency means the concentration at half of the fitted maximal effect.

| Structure (SMILES) | Potency | activity change, negative = inhibition |
| --- | --- | --- |
| COc1ccc(C(=O)/C=C/c2ccccc2)c(OC)c1 | 7.94 µM (active) | – |
| Cc1cccc(N(Cc2ccccc2)C(=O)CN2C(=O)NC3(CCCCC3C)C2=O)c1 (centres undefined) | 11.2 µM (active) | – |
| Cc1ccc(C)c(-c2cc(C(=O)Nc3nccs3)c3ccccc3n2)c1 | 1.12 µM (active) | – |
| O=C(Cn1c(=O)c(=O)n(Cc2ccccc2)c2ccc(Cl)cc21)Nc1cccc(F)c1 | 12.6 µM (active) | – |
| Cc1sc(N/N=C/c2cccnc2)nc1-c1ccccc1 | 12.6 µM (active) | – |
| CN1C(=O)C(C)(C)c2cc(S(=O)(=O)NCC3CCC(C(=O)NCc4ccc(F)cc4)CC3)ccc21 (centres undefined) | 11.2 µM (active) | – |
| COc1ccccc1Nc1nnc(SCC(=O)N2CCCC2)s1 | 2.51 µM (active) | – |
| CCOc1ccc(S(=O)(=O)N2CCCC(C(=O)NC3CC3)C2)cc1Cl (centres undefined) | 10 µM (active) | – |
| COc1ccc(-c2cc(C)no2)cc1S(=O)(=O)Nc1cccc(CN2CCCC2)c1 | 12.6 µM (active) | – |
| OC(c1cc(-c2ccc(Cl)cc2)nc2ccccc12)C1CCCCN1 (centres undefined) | 0.251 µM (active) | – |
| O=C1NC(=Nc2ccccc2)S/C1=C\c1ccccc1 | 11.2 µM (active) | – |
| CC(C)(C)C1C/C(=C/c2ccccn2)C(=O)/C(=C/c2ccccn2)C1 (centres undefined) | 0.158 µM (active) | – |
| Cc1c(C#N)c(NC(=O)CCl)n(Cc2ccccc2)c1C | 4.47 µM (active) | – |
| C=CCN=c1scc(-c2ccc(F)cc2)n1/N=C/c1ccccn1 | 3.98 µM (active) | – |
| Fc1ccc(CNc2ccc(N3CCN(Cc4ccccc4)CC3)cc2)cc1 | 12.6 µM (active) | – |
| OC1CCN(c2c3c(nc4cc(-c5ccc(Cl)cc5)nn24)CCC3)CC1 | 3.98 µM (active) | – |
| O=C(OCC(=O)N1CCN(c2ccccc2)CC1)c1cc(Cl)ccc1[N+](=O)[O-] | – | -16.5% |
| O=C(c1ccc(Cl)cc1)C(CN1CCCCC1)c1ccccc1 (centres undefined) | 12.6 µM (active) | – |
| CCc1nnc(NC(=O)CSc2nc3cccnc3n2C2CCCCC2)s1 | – | -93.7% |
| Clc1ccc2nc(-c3ccccn3)c(Nc3ccc4c(c3)OCO4)n2c1 | 10 µM (active) | – |
| NC(=O)CC(NC(=O)c1ccccc1)c1ccc(N2CCN(c3ccccc3)CC2)c([N+](=O)[O-])c1 (centres undefined) | 12.6 µM (active) | – |
| Cc1cc(C)n2nc(C(=O)N/N=C/c3c4ccccc4cc4ccccc34)nc2n1 | 4.47 µM (active) | – |

| Structure (SMILES) | Potency | activity change, negative = inhibition |
| --- | --- | --- |
| O=S(=O)(c1ccc(OCc2ccc(Br)cc2)cc1)N1CCOCC1 | 8.91 µM (active) | – |
| Cc1ccc(NS(=O)(=O)c2ccc(-c3cnc(C4CC4)o3)cc2)c(C)c1 | 7.08 µM (active) | – |
| Cc1cc(=O)n2nc(N3CCC(C(=O)NCCc4ccc(Cl)cc4)CC3)sc2n1 | 10 µM (active) | – |
| Cc1nc([N+](=O)[O-])c(Br)n1CC(=O)c1ccc(Cl)cc1 | 7.94 µM (active) | – |
| O=C(NCc1cccnc1)c1ccc(Cl)c(S(=O)(=O)N2CCOCC2)c1 | 11.2 µM (active) | – |
| Cc1cccc(NC(=O)[C@H](Cc2c[nH]c3ccccc23)NC(=O)[C@@H]2Cc3ccccc3CN2)c1 | 10 µM (active) | – |
| Nc1nc(SCC(=O)NCC2CCCO2)[nH]c(=O)c1NC(=O)c1ccc(F)c(F)c1 (centres undefined) | 7.94 µM (active) | – |
| COc1ccccc1-c1cc(C(=O)N/N=C/c2sccc2C)c2ccccc2n1 | 3.55 µM (active) | – |
| COc1ccc2cc3cc(C(=O)N(C)C4CCCCC4)oc3nc2c1 | 10 µM (active) | – |
| CCn1c(=O)c(CCC(=O)N2CCOCC2)c(C)c2c(C)nn(-c3ccccc3)c21 | 10 µM (active) | – |
| O=C(Nc1nnc(Cc2ccc(F)cc2)s1)Nc1ccccc1F | 12.6 µM (active) | – |
| CCCc1cc(=O)n2nc(N3CCC(C(=O)NCc4ccc(C)o4)CC3)sc2n1 | 8.91 µM (active) | – |
| Cc1cc(-c2ccc(C(C)C)c(S(=O)(=O)NCc3ccco3)c2)on1 | 14.1 µM (active) | – |
| CC(C)(CNC(=O)/C=C/c1ccc(F)cc1)CNC(=O)/C=C/c1ccc(F)cc1 | 8.91 µM (active) | – |
| Cc1c(OC(C)C(=O)NCC2CCC(C(=O)O)CC2)ccc2c1oc(=O)c1ccccc12 (centres undefined) | 12.6 µM (active) | – |
| CCC(=O)N1c2ccccc2NC2=C(C(=O)CC(c3ccco3)C2)C1c1ccco1 (centres undefined) | 10 µM (active) | – |
| Cc1cccc(C)c1NC(=O)C(=O)c1cn(C)c2ccccc12 | 15.8 µM (active) | – |
| Nc1nc(CCl)nc(N(c2ccccc2)c2ccccc2)n1 | 1.41 µM (active) | – |
| Cc1cc(C(=O)N2CCCC(N3CCN(c4cccc(C(F)(F)F)c4)CC3)C2)c(C)o1 (centres undefined) | 10 µM (active) | – |
| CC(C)c1ccc(C(=O)Nc2nnc(S(=O)(=O)N3CCOCC3)s2)cc1 | 12.6 µM (active) | – |
| CCOc1ccccc1CNC(=O)c1cc2oc3ccccc3c2n1CC | 12.6 µM (active) | – |
| CCN(CC)c1ccc(/C=N/Nc2nc3ccccc3[nH]2)cc1 | 2.51 µM (active) | – |
